Experiment [1] is described as follows: resazurin metabolic signal in HepG2 cells – cell-based, resazurin fluorescence, 24 h, PK04 Diversity Set, profiling panel (AID 1172). The settings on record: HepG2 viability, higher = more signal. On the technique in general: Resazurin is reduced to fluorescent resorufin, in cell work by metabolically active cells.
Experiment [2] is described as follows: budding yeast growth changes without added modifier – OD600, strain BY4716, 24 h, basal condition, primary screen (AID 1173). The conditions noted are these: S. cerevisiae BY4716 growth, OD600, 24 h; higher = more signal, called active from +8 up or from −8 down.
Experiment [3] is described as follows: viability profiling in MM1S myeloma cells – cell-based, resazurin fluorescence, basal, 24 h, PK04 Diversity Set, profiling panel (AID 1174).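 Further: MM1S multiple myeloma cell line.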 The settings on record: higher = more signal, called active from +8 up or from −8 down.
Experiment [4] has as its target Dihydroorotate dehydrogenase (quinone), mitochondrial (Plasmodium falciparum (isolate 3D7)) (UniProt Q08210). As to the kind of experiment: inhibition of P. falciparum DHODH – biochemical, C-terminal His tag, absorbance 600 nm, primary screen (AID 1175).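 Further: recombinant parasite enzyme with a five histidine tag at its C terminus.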 The settings on record: PfDHODH enzyme, DCIP absorbance 600 nm; higher = more signal, called active from +8 up or from −8 down.

A short description of experiment [5]: inhibition of PAO1 biofilm formation – strain PAO1, LB-PBS medium, absorbance 600 nm, primary screen (AID 1176). The settings on record: P. aeruginosa PAO1 growth/biofilm, A600, 12 h; higher = more signal.
The nature of experiment [6]: growth modulation of vineyard yeast isolate – strain RM11-1a, OD600, basal, 24 h, primary screen (AID 1177).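 Further: cultures grown under basal conditions with no added stressor.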 The conditions noted are these: S. cerevisiae RM11-1a growth, OD600, 24 h; higher = more signal, called active from +8 up or from −8 down.
Experiment [7] is described as follows: growth of efflux-deficient E. coli DRC39 – strain DRC39, OD650, 24 h, E. coli filamentation inducers, primary screen (AID 1178).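 Further: growth measured as culture turbidity by optical density at 650 nm.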 The settings on record: E. coli DRC39 acrAB, higher = more signal, called active from +8 up or from −8 down.
A short description of experiment [8]: growth of efflux-deficient E. coli DRC39 – strain DRC39, OD650, 48 h, E. coli filamentation inducers, primary screen (AID 1179).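 Further: screen aims at cell division blockers that make cells filament.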 The conditions noted are these: E. coli DRC39 delta-acrAB growth, higher = more signal, called active from +8 up or from −8 down.
The nature of experiment [9]: viability profiling in RPMI8226 myeloma cells – cell-based, resazurin fluorescence, basal, 24 h, PK04 Diversity Set, profiling panel (AID 1180).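 Further: RPMI8826 multiple myeloma cell line at 5000 cells per well.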 The conditions noted are these: higher = more signal.
For experiment [10], the target named is E3 ubiquitin-protein ligase XIAP (Homo sapiens) (UniProt P98170). Description: small molecules binding XIAP protein – biophysical, small-molecule microarray, fluorescence 635 nm, primary screen (AID 1181).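 Further: score merges 667 nm emission and signal to noise over triplicate slides.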 The conditions noted are these: higher = more signal.
Experiment [11] has as its system XIP peptide (Xip251-270) binding. As to the kind of experiment: XIP fragment 251-270 binding compounds – biochemical, small-molecule microarray, fluorescence 635/667 nm, 0.1 µg/mL protein, primary screen (AID 1182). The conditions noted are these: fluorescent protein binding, 635 nm, higher = more signal, called active from +8 up or from −8 down.
For another experiment, the system named is XIP peptide (Xip251-270). Description: compounds binding XIP fragment 251-270 – biochemical, small-molecule microarray, fluorescence 635/667 nm, 0.5 µg/mL protein, primary screen (AID 1183). The conditions noted are these: fluorescence 635 nm, higher = more signal.
Experiment [12] is described as follows: blood-stage malaria parasite viability loss – strain 3D7, DAPI fluorescence, 100 nL, primary screen (AID 1184).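 Further: parasites grown inside human red blood cells in medium with human serum.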 The settings on record: P. falciparum 3D7 growth, 3 d, higher = more signal.
Experiment [13] addresses Homeobox protein Hox-A13 (Mus musculus) (UniProt Q62424). Description: disruptors of Hoxa13 oligonucleotide interaction – biochemical, fluorescence polarization, labeled oligonucleotide, primary screen (AID 1185). The conditions noted are these: Hoxa13:DNA binding, 15 min, higher = more signal, called active from +8 up or from −8 down. A general note: Polarisation of emitted light reports the rotation of a fluorescent probe.

Experiment [14] is described as follows: blockers of DNA damage checkpoint Chk1 activation – imaging, HeLa, hydroxyurea, phospho-Chk1 antibody, percent positive cells, primary screen (AID 1186). The settings on record: hydroxyurea-induced phospho-Chk1 immunofluorescence imaging, higher = more signal.
The nature of experiment [15]: blockers of DNA damage checkpoint Chk1 activation – imaging, HeLa, hydroxyurea, phospho-Chk1 nuclear intensity, primary screen (AID 1187). The conditions noted are these: hydroxyurea-induced phospho-Chk1 immunofluorescence imaging, higher = more signal.

Several values for one entry are separate records, joined by “and”; a condition that tells them apart may be missing. Equal values may be shown once. Activity calls are given as the source filed them. Unless noted, how the calls were made is not given here.

The record followed here is PubChem BioAssay.

E3 ubiquitin-protein ligase XIAP (Homo sapiens), sequence (P98170 whole entry, looked up, the tested form may be a part): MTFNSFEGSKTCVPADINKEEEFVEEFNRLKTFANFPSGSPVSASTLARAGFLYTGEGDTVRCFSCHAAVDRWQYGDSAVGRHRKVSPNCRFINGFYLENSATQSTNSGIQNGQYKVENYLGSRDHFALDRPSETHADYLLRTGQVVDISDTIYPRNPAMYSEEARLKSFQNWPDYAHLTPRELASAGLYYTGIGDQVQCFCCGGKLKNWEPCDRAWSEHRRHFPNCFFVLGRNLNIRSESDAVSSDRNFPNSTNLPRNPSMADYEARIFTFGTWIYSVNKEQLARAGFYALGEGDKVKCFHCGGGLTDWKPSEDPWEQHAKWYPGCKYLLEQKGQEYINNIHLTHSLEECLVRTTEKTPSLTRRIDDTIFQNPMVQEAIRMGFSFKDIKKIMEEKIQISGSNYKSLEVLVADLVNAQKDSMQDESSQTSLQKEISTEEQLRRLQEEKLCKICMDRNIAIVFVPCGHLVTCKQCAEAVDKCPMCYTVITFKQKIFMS
Homeobox protein Hox-A13 (Mus musculus), sequence (Q62424 whole entry, looked up): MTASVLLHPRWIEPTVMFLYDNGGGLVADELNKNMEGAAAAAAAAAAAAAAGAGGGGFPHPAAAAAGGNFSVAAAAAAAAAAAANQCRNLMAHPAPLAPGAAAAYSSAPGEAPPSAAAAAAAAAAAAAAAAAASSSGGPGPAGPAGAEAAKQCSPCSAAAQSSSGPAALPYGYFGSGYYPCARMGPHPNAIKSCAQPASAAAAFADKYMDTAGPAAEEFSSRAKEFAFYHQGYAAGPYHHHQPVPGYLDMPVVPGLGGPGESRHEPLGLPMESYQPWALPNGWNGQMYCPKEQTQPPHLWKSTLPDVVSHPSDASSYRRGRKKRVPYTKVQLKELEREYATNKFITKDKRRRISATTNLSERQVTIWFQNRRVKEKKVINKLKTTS
Dihydroorotate dehydrogenase (quinone), mitochondrial (Plasmodium falciparum (isolate 3D7)), sequence (Q08210 whole entry, looked up): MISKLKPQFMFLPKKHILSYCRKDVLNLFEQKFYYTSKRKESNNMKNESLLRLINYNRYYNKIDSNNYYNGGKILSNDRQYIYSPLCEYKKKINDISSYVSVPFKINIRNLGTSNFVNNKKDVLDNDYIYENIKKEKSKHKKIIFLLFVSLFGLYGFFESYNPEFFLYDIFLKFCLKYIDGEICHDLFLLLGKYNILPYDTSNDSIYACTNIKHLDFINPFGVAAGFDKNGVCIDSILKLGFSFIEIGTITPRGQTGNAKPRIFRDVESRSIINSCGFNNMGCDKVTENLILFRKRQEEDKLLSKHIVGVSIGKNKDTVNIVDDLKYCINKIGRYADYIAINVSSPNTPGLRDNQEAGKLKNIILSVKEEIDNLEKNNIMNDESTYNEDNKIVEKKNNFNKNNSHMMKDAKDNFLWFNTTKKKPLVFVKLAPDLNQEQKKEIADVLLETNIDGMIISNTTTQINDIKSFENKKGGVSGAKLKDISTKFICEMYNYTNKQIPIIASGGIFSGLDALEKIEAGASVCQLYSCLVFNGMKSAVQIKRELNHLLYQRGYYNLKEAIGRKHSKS

On to `Cc1ccc(S(=O)(=O)OC[C@@H]2CN3[C@@H](CC[C@@H](C)[C@@H]3c3ccc(Br)cc3)C(=O)O2)cc1`, for which the z-score in [1] is -0.928 and 0.711; in experiment [2], 0.212 (inactive) and 0.117 (inactive); in experiment [3], 0.0032 (inactive) and 0.781 (inactive); in experiment [5], 0.487 (inactive) and -0.139 (inactive); in [6] it was -0.0273 (inactive) and 0.72 (inactive); in experiment [7] it was 0.393 (inactive) and -1.04 (inactive). Moreover, the z-score is 0.521 (inactive) and -0.956 (inactive) in experiment [8]; -0.109 and 0.607 in experiment [9]; -0.17 and -0.013 in experiment [12]; 0.16 (inactive) and 0.956 (inactive) in [13]. Also, the composite z-score is -0.559 (inactive) and 0.188 (inactive) in [4]; 1.69 and -0.0599 in experiment [10]; 0.589 (inactive) and -0.699 (inactive) in experiment [11]; 0.432 and 0.299 in the experiment with XIP peptide (Xip251-270).

For the molecule `CO[C@H]1COC(=O)[C@H](C)NC(=O)CC=C[C@@H](C)[C@H](OC)COC(=O)CC=C[C@@H]1C`, the z-score is 0.322 in experiment [1]; 0.278 (inactive) in experiment [2]; 0.845 (inactive) in [3]; -0.519 (inactive) in experiment [5]; 1.18 (inactive) in [6]; 0.901 (inactive) in experiment [7]. Also, the z-score in [8] is -0.959 (inactive); in [9], 0.636; in experiment [12], 0.459; in experiment [13], -0.298 (inactive). For the same molecule, the composite z-score in experiment [4] is 0.804 (inactive); in experiment [10], 0.234; in experiment [11] it was 0.195 (inactive); in the experiment with XIP peptide (Xip251-270), 0.394.

Consider `C=CC[C@H](O)c1ccc(OCCO)cc1`, for which the z-score is 0.116 and -0.551 in experiment [1]; -1.47 (inactive) and -1.79 (inactive) in [2]; -0.567 (inactive) and -0.911 (inactive) in experiment [3]; 0.225 (inactive) and -0.0818 (inactive) in experiment [5]; -0.0329 (inactive) and -0.774 (inactive) in [6]; 0.375 (inactive) and -0.241 (inactive) in experiment [7]. The z-score was 0.333 (inactive) and -0.405 (inactive) in experiment [8]; -0.535 and 0.0681 in [9]; -0.597 and 1.72 in [12]; -0.488 (inactive) and -0.803 (inactive) in experiment [13]; -0.23 (inactive) and 0.182 (inactive) in [14]; 0.313 (inactive) and 0.469 (inactive) in experiment [15]. The composite z-score in [4] was -0.364 (inactive) and -0.704 (inactive); in experiment [10] it was 0.0697 and -0.152; in [11], 0.179 (inactive) and 0.125 (inactive); with XIP peptide (Xip251-270), -1.28 and -0.655.

Consider `COC(=O)[C@@]1(Cc2ccccc2)[C@H]2c3cc(C(=O)N(C)C)n(C[C@H](O)CO)c3C[C@H]2CN1C(=O)c1ccccc1`, for which the z-score in experiment [1] is -0.777 and -0.734; in experiment [2], 0.168 (inactive) and 1.78 (inactive); in experiment [3] it was -0.939 (inactive) and -0.957 (inactive); in experiment [5] it was 1.32 (inactive) and 0.15 (inactive); in experiment [6], 1.03 (inactive) and -0.204 (inactive); in experiment [7] it was 0.146 (inactive) and -0.785 (inactive). Besides, the z-score is -0.121 (inactive) and -0.352 (inactive) in experiment [8]; -0.205 and -0.62 in [9]; -0.894 and -0.297 in experiment [12]; -2.22 (inactive) and -4.41 (inactive) in experiment [13]; -0.601 (inactive) and 1.42 (inactive) in [14]; -0.292 (inactive) and 1.06 (inactive) in [15]. The composite z-score in experiment [4] is -0.402 (inactive) and 0.547 (inactive); in experiment [10] it was 0.333 and 0.107; in experiment [11], 0.386 (inactive) and -0.28 (inactive); in the experiment on XIP peptide (Xip251-270) it was -0.0997 and 0.84.

For the molecule `CO[C@H]1COC(=O)CC=C[C@H](C)[C@H](OC)COC(=O)[C@@H](C)COC(=O)CC=C[C@@H]1C`, the z-score in [1] is 0.492 and 0.464; in [2], -0.415 (inactive) and -1.07 (inactive); in experiment [3], 0.429 (inactive) and 0.802 (inactive); in [5], -0.519 (inactive) and -0.118 (inactive); in experiment [6], -0.436 (inactive) and -0.638 (inactive); in [7] it was 0.945 (inactive) and 1.12 (inactive). In addition, the z-score in [8] was 0.658 (inactive) and 1.09 (inactive); in experiment [9] it was 0.168 and 0.365; in [12], 0.298 and 0.795; in experiment [13], 0.397 (inactive) and 0.774 (inactive). Moreover, the composite z-score in experiment [4] is 0.175 (inactive) and 0.55 (inactive); in experiment [10] it was 0.0256 and -0.202; in experiment [11] it was -0.205 (inactive) and 0.308 (inactive); with XIP peptide (Xip251-270), 0.602 and -0.337.

On to `Cc1ccc(S(=O)(=O)N[C@H]2COC(=O)[C@@H](Cc3ccccc3)NC(=O)[C@@H](C)COC(=O)CC=C[C@@H]2C)cc1`, for which the z-score in [1] is 0.328 and 0.224; in [2], -0.207 (inactive) and -0.631 (inactive); in experiment [3], 0.0731 (inactive) and -0.209 (inactive); in experiment [5] it was -0.814 (inactive) and -0.479 (inactive); in [6], 0.0658 (inactive) and 0.0386 (inactive); in experiment [7], 0.046 (inactive) and -0.0139 (inactive). Further, the z-score in experiment [8] is -0.479 (inactive) and 0.385 (inactive); in experiment [9] it was 0.0023 and 0.238; in experiment [12] it was -0.446 and -1.34; in experiment [13], 0.469 (inactive) and -3.02 (inactive). The composite z-score in experiment [4] was -0.395 (inactive) and -0.412 (inactive); in experiment [10], -0.259 and -0.469; in [11], 0.124 (inactive) and 0.125 (inactive); in the experiment with XIP peptide (Xip251-270), 0.174 and -0.0928.

Consider `CCOC(=O)[C@H](Cc1ccccc1)NC(=O)CCC1CC(OC(=O)NCc2cccc3ccccc23)CC2(CCCC(COC(=O)NCCCN3CCCC3=O)O2)O1` (stereo partly drawn), for which the z-score in [1] is 0.968; in [2], -1.78 (inactive); in experiment [3] it was 1.07 (inactive); in experiment [5] it was 0.639 (inactive); in [6], -0.697 (inactive); in experiment [7] it was -0.35 (inactive). For the same molecule, the z-score was -0.209 (inactive) in experiment [8], 1.75 in [9], -1.63 in experiment [12] and -4.68 (inactive) in experiment [13]. Moreover, the composite z-score is -1.19 (inactive) in experiment [4], -0.336 in experiment [10], 0.684 (inactive) in experiment [11] and 0.351 in the experiment on XIP peptide (Xip251-270).

Regarding `C[C@@]1([C@@H](NC(=O)Cc2ccccc2)c2ccc(-c3ccccc3)cc2)C[C@H]1C1CCCCC1`, the z-score in experiment [1] was -1.11 and 1.82 and -1; in [2] it was 0.332 (inactive) and 0.351 (inactive) and 1.3 (inactive); in experiment [3] it was -0.506 (inactive) and 1.03 (inactive) and -1.05 (inactive); in [5], 2.92 (inactive) and 1.4 (inactive) and 1.18 (inactive); in experiment [6], 1.75 (inactive) and 0.465 (inactive) and 1.58 (inactive); in experiment [7], -0.305 (inactive) and -0.278 (inactive) and -1.43 (inactive). The z-score in experiment [8] was -0.0393 (inactive) and -0.777 (inactive) and -0.74 (inactive); in [9], -3.36 and 2.84 and -1.47; in experiment [12], -1.3 and -0.345 and -1.39; in [13], 1.49 (inactive) and -0.249 (inactive) and -1.63 (inactive); in experiment [14] it was 0.641 (inactive) and 0.338 (inactive) and 0.416 (inactive); in [15], 1.03 (inactive) and 0.448 (inactive) and -0.21 (inactive). The composite z-score in [4] is -4.04 (inactive) and -0.594 (inactive) and -0.535 (inactive); in experiment [10], 0.102 and 0.0464 and -0.02; in experiment [11], 0.142 (inactive) and -0.175 (inactive) and -0.0036 (inactive); in the experiment on XIP peptide (Xip251-270), 0.0261 and -0.867 and 0.444.
